The campaign covered roughly 96,000 compounds. About 19,000 (20%) were called active.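 How the source made its calls: active means blocking of liver enzyme CYP2C9 beyond about 50% at 5 µM (limit read from the data); inactive means the rest.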 Not all results are given here.
target: Cytochrome P450 2C9 (Homo sapiens) (UniProt P11712); test: blockers of cytochrome P450 2C9 activity – biochemical, luminescence, ADME assay, primary screen (AID 777); conditions: CYP2C9 Supersomes, luciferin-H conversion, at 5 µM, stronger effect = higher value
Sequence (P11712 whole entry, looked up): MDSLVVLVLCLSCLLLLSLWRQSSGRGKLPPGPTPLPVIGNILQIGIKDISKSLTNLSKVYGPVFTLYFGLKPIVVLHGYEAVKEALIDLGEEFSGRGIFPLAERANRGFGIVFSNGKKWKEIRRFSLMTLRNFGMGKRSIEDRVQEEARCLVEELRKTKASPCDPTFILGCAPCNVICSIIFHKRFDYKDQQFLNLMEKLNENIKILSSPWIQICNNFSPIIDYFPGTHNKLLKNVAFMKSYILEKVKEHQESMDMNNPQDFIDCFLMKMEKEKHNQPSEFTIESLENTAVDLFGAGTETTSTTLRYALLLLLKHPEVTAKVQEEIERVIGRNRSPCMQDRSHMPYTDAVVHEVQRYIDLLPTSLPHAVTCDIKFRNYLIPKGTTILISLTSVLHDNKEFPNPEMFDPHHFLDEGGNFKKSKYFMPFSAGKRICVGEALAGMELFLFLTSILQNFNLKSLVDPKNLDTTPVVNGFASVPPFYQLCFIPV

inhibition, inactive:
COc1ccc2oc(=O)c(C(=O)N3CCCc4ccccc43)cc2c1 -44.4%, CCN1C(=O)/C(=C\N2CCOCC2)SC1=S 8.1%, CCOC(=O)c1cc(-c2ccc(Cl)s2)nc2c1c(C)nn2C 32.3%, Cc1ccc(-c2nnc(SC(C)C#N)n2N)cc1 (stereo not given) 1.1%, O=C(c1ccccc1)c1cccn1CC(=O)N1CCN(c2ccc(F)cc2)CC1 -62.9%, COc1ccc(OC)c(C(=O)c2coc3ccc(O)c(CN4CCOCC4)c23)c1 22%, Cc1cccc(-n2c(N)c(C(=O)N3CCN(C)CC3)sc2=S)c1 19.9%, CC(C)C(NC(=O)c1cccc(S(=O)(=O)N2CCOCC2)c1)C(=O)NCCc1ccccn1 (stereo not given) -17.7%, O=C(COc1ccc(F)cc1)N(CC1=CCS(=O)(=O)C1)c1ccccc1 -18.6%, COc1ccc(NC(=O)Cn2c(-c3ccc(OC)cc3)cn(-c3ccc(C)cc3)c2=O)cc1 10%, Cc1ccc(C(=O)CSc2nc3ccccc3c(=O)n2N)o1 34.2%, COc1ccc(Cn2c(C)c(C)c(C#N)c2NC(=O)Nc2ccc(F)cc2)cc1 13.6%, CCCCNC(=O)CCNC(=O)c1ccc(C(C)(C)C)cc1 41.3%, Cn1c(CO)cnc1SCc1ccccc1 3.4%, Cc1n[nH]c(=S)n1/N=C/c1ccc(Br)o1 4.5%, CCOC(=O)CSc1nncc2ccc(OC)c(OC)c12 4.3%, CCN1CCN(C(c2cccnc2)c2cc(Cl)c3cccnc3c2O)CC1 (stereo not given) 29.8%, O=C(Oc1ccc([N+](=O)[O-])cc1)c1ccc2ccccc2n1 -28.9%, COc1ccc(CCNC(=O)c2ccco2)cc1 8.8%, CCOc1c2ccc(C(=O)NCc3ccc(OC(F)(F)F)cc3)cc2nn1C 19%, Cc1cc(NC(=O)CSc2nnc(-c3ccc(Cl)s3)o2)no1 18.4%, COc1ccc(C(C)=O)cc1COC(=O)Cn1cnc2ccccc2c1=O 41.4%, CS(=O)(=O)N(CC(=O)N1CCN(Cc2ccccc2)CC1)c1ccc2c(c1)OCCO2 -0.9%, COC(=O)c1ccc(N(CC(=O)NC2CCCC2)C(=O)CNC(=O)c2ccco2)cc1 28.7%, O=C(O)CC(c1ccccc1)n1cnnn1 (stereo not given) -7.7%, CC(C)c1nc2ccc(C(=O)O)cc2[nH]1 5.8%, COc1ccc(C(F)(F)F)cc1N/C=C\c1nnnn1-c1ccc(C)cc1 44.6%, CCOC(=O)c1c(NC(=O)CCl)sc(C(=O)N(CC)CC)c1C 49.6%, CS(=O)(=O)N1CCN(C(=O)Cc2ccccc2)CC1 -5.4%, Cc1cccc(CSc2nnc(NC(=O)CSc3nnc(C)s3)s2)c1 -12%, c1ccc2c(-c3nn4nnnc4c4ccccc34)cccc2c1 13.8%, Cc1nn(C)c(Oc2ccccc2)c1CCNS(=O)(=O)c1ccc(F)cc1 49.8%, O=C(O)CSC(NC(=O)c1cccnc1)(C(F)(F)F)C(F)(F)F 3.1%, CCOc1ccc(NC(=O)N(CCC(C)C)C(C)c2ccco2)cc1 (stereo not given) 43.6%, CCOC(=O)CSc1nnc(CNC(=O)c2cccs2)n1-c1ccccc1 -10.4%, COCCn1c(C)cc(C(=O)CSc2ncnc3sc4c(c23)CCC4)c1C -41.7%, Cc1[nH]c(=O)c(C(=O)/C=C/c2ccccc2)c2c1CCCC2 -14.6%, Cc1ccc(O)c(CNc2nc3ccccc3n2C)c1 21.9%, CCOC(=O)CN1CC23C=CC(O2)C(C(=O)Nc2ccc(F)cc2)C3C1=O (stereo not given) -21.8%, COc1ccc(CCNC(=O)CSc2nnc(CNC(=O)c3cccs3)o2)cc1OC 17.8%, Cc1nc(SC(C)C)[nH]c(=O)c1Cc1ccccc1 26%, Cc1ccc(-c2cc(C(=O)N/N=C/C=C/c3ccco3)c3ccccc3n2)cc1C 34%, COc1cc2cc(CN(CCN3CCCC3)C(=O)Nc3ccccc3Cl)c(=O)[nH]c2cc1OC 15%, Cc1nc(-c2ccccc2)sc1C(=O)/C=C/c1ccccc1 15.9%, O=C(O)C1CCCN(S(=O)(=O)c2cccc3cccnc23)C1 (stereo not given) -20.2%, CSc1nc(N(C)NC(=O)c2cccc(C)c2)c2ccccc2n1 -0.3%, COC(=O)CCSc1nccn1Cc1ccccc1 10.8%, CCSc1nc(=S)n(CC)c(C)c1C(C)=O -26.9%, C=CCOc1cccc(CNn2cn[nH]c2=S)c1 -16.1%, CNC(=O)/C(=C\C=C\c1ccccc1)NC(=O)c1ccc([N+](=O)[O-])cc1 22.2%, CCOC(=O)CNC(=O)CN1C(=O)CCSc2ccccc21 17.8%, O=C(O)C1CCN(S(=O)(=O)N2CCOCC2)CC1 3.6%, O=C(CSc1nc(-c2ccco2)cc(C(F)(F)F)n1)N1CCc2ccccc2C1 45.8%, O=C(COc1ccc(Cl)cc1)NCCC1=CCCCC1 40.4%, COC(=O)C1C(=O)NCC1c1ccc(C)cc1 (stereo not given) 17.3%, Cc1cc(NC(=O)c2cccc(N3C(=O)CCC3=O)c2)no1 3.5%, c1ccc(CSc2nnc(-c3ccco3)n2Cc2ccccc2)cc1 31.7%, CC(C)C(=O)NC(=S)Nc1ccccc1F 20.1%, COC(=O)CN(c1cccc(C(C)=O)c1)S(C)(=O)=O 40.7%, C(=N/N1CCN(c2ccccc2)CC1)/c1cccs1 40.3%, CCC(=O)Nc1ccc(S(=O)(=O)NCC2CCCO2)cc1 (stereo not given) -1.7%, O=C1c2oc3ccccc3c(=O)c2C(c2cccc(O)c2)N1c1ccccn1 (stereo not given) 4.2%, Cc1cc(=O)n2nc(N3CCCC3C(=O)NCCCN3CC(C)CC(C)C3)sc2n1 (stereo not given) 1.8%, CCOc1cccc(C(=O)Nc2cnn(Cc3ccccc3)c2)c1 10.6%, O=C(Nc1ccccc1)N1CCN(Cc2ccccc2)CC1 14.6%, CC(C)Oc1ccc(CCc2n[nH]c(=S)n2Cc2ccccc2)cc1 16.2%, C=CCn1c(C(C)NC(=O)CC)nc2ccccc21 (stereo not given) -3.6%, Cc1n[nH]c(=O)n1-c1ccc(Oc2ccccc2)cc1 0.7%, O=C(CN1C(=O)C2C3C=CC(C3)C2C1=O)NCCc1ccccc1Cl (stereo not given) 17.1%, Cc1ccc2[nH]c3c(=O)n(Cc4ccccn4)cnc3c2c1 2.1%, Cn1cccc1C(=O)Nc1nccs1 2.9%, O=C(O)CSCc1nc2ccccc2s1 -9.7%, CSCC[C@H](NC(=O)NCc1cccs1)C(=O)O -6.8%, CC1Oc2ccccc2N(Cc2cccnc2)C1=O (stereo not given) 14%, CC1CCC(N2CC(=O)N(Cc3ccc4c(c3)OCO4)C(c3ccc(F)cc3)C2=O)CC1 (stereo not given) 39.6%, O=C1CC2(CCCCC2)Oc2ccc(OCC(=O)N3CCOCC3)cc21 2.2%, c1ccc(-c2cc(-c3nnc4sc(-c5ccccn5)nn34)[nH]n2)cc1 -2.3%, CCn1c2c(c3ccc(OC)cc31)CCCC2=O 41.1%, COc1ccc(NC(=O)CSc2nc(N)c(-c3ccccc3)c(=O)[nH]2)cc1 3.1%, COc1ccc(-n2ncc3c(N4CCc5ccccc54)ncnc32)cc1 -29.5%, COc1ccc(C(=O)N2CCC(C(=O)Nc3cccc(C)c3)CC2)cc1OC 8.3%, Cc1ccc(S(=O)(=O)N2CCC(C(=O)NCC3CCCO3)CC2)cc1 (stereo not given) -9.7%

inhibition, active:
Cc1ccc(C)c(N2C(=O)CS/C2=N\NC(=O)c2ccccc2Cl)c1 77.7%, Cc1ccccc1CSCCNC(=O)c1ccc(N(C)S(=O)(=O)c2ccccc2)cc1 94.3%, COc1ccc(-c2c(C(C)=O)c(C)nc3sc4c(=O)n(-c5ccc(C)cc5)nnc4c23)cc1 85.6%, C=CCn1c(N)c(S(=O)(=O)c2cccs2)c2nc3ccccc3nc21 86.3%, CC1(C)CC(=O)C(C=NCCN2CCN(C(=S)Nc3cccc(Cl)c3)CC2)=C(O)C1 51.8%, O=C(CCNS(=O)(=O)c1ccccc1C(F)(F)F)NCc1ccc2c(c1)OCO2 78.1%, COc1ccc([N+](=O)[O-])cc1N(CC(O)Cn1nnc2ccccc21)S(=O)(=O)c1ccc(C)cc1 (stereo not given) 63.8%, Cc1ccc2cc(CCNC(=O)c3c(-c4ccccc4Cl)noc3C)c(=O)[nH]c2c1 93.8%, CCOc1ccc(NC(=O)c2ccccc2NS(C)(=O)=O)cc1 54.1%, CCn1c(SCC(=O)NCC2CCCO2)nc2cc(S(=O)(=O)N3CCCCC3)ccc21 (stereo not given) 50.2%, C=CCOc1ccc(/C=N/n2cncn2)cc1OC 57.5%, CCc1nnc(NS(=O)(=O)c2ccc(NS(=O)(=O)c3ccccc3)cc2)s1 77.5%, COc1ccc(C(=O)N2CCc3cc(OC)c(OC)cc3C2c2cccc([N+](=O)[O-])c2)cc1 (stereo not given) 64.4%, CC(=O)Nc1ccc(S(=O)(=O)N2CCN(CCCOc3cc(C)ccc3C)CC2)cc1 83.6%, CCOC(=O)c1nnn(-c2nonc2-n2cccc2)c1CN1CCC(C(=O)OCC)CC1 94.8%, Cc1c(Br)c([N+](=O)[O-])nn1C(C)C(=O)Nc1nccs1 (stereo not given) 73.2%, O=C(CCN1C(=O)c2ccccc2C1=O)Nc1ccncc1 65.7%, COc1ccc(-c2nnc(SC(=O)N3c4ccccc4Sc4ccccc43)o2)cc1 83.1%
